Shown are actives, neighbours in structure and some others; about 7.7% of the full set was active somewhere.
RE007 growth inh: less growth of the S. pombe RE007 Vpr strain | S. pombe RE007 Vpr strain, BacTiter-Glo ATP luminescence, 24 h | Potency, µM (series often up to 92.2 µM), for inactives: top-dose activity change, negative = less growth, hits mostly inhibitors | 360,000 compounds, 0.21% hits; active = well fitted falling curve with a large enough effect; inconclusive = small, poorly fitted or top-dose-only effect; inactive = no such curve, though single readings can be large or run the other way; note: potency is the fitted concentration of half-maximal effect; nearly all actives have a fitted effect of over 50% in size
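Fission yeast strain RE007, carrying one chromosomally integrated HIV-1 vpr copy, was seeded at OD 0.01 in PMG+AL medium with 23 nL pinned compound. After 24 h at 30 °C and 99% humidity, viability was read by BacTiter-Glo luminescence.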
HCMV inh: human cytomegalovirus inhibition; HFF cells, HCMV-luciferase reporter, 72 h; hits give low values; activity change, negative = inhibition, % at 57.5 µM; 410,000 compounds, 4.5% hits; AID 1259415; in the data active = activity change below about -60%; inconclusive = no clear call, values can overlap the other calls; inactive = above about -39%
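After 16 h attachment at 37C, HFF cells received test compound and HCMV-luciferase (1 PFU/cell); reporter luminescence read 72 h later, data normalized against buffer-only and known inhibitor Salinomycin.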
FMDV inh: antivirals against foot and mouth disease virus; FMDV antiviral cell-based qHTS; Potency, µM (highest dose often 57.9 µM), for inactives: at the highest dose activity change, negative = inhibition, hits mostly inhibitors; 410,000 compounds, 1.2% hits; calls by dose curve; tested in HEK293T cells; note: read-out not given here; potency is the fitted concentration of half-maximal effect; nearly all actives have a fitted effect of over 45% in size
FBPA Giardia inh: inhibitors of Giardia lamblia fructose-1,6-bisphosphate aldolase | A8B2U2 | purified Giardia FBPA | Potency, µM (highest dose often 59.6 µM), for inactives: top-dose activity, negative = inhibition, most hits filed as inhibitors | 290,000 compounds, 0.71% hits; note: potency is the fitted concentration of half-maximal effect; nearly all actives have a fitted effect of over 55% in size
Target sequence (A8B2U2 whole entry, looked up): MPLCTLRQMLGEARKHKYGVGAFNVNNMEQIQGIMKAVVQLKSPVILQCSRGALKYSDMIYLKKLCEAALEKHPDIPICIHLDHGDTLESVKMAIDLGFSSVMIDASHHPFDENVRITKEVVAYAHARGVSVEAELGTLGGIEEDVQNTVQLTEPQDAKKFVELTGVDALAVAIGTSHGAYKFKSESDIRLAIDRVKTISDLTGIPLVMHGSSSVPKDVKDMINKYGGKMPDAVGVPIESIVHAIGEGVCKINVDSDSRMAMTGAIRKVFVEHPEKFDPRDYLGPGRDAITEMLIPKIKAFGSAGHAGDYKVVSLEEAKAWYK
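40 nM FBPA preincubated 10 min at RT with compound (up to 57.5 uM final), then substrate plus GAPDH/TPI/NAD/arsenate coupling and diaphorase/resazurin added. Fluorescence read after 20 min at RT, 525/598 nm.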
Sm TGR inh: inhibitors of Schistosoma mansoni thioredoxin glutathione reductase. 360,000 compounds, 3% hits. purified TGR, DTNB reduction, TNB absorbance 405 nm. Q962Y6. Potency, µM (series often up to 114 µM), inactives show at the top dose activity change, negative = inhibition, usual class: inhibitors; note: potency is the fitted concentration of half-maximal effect; nearly all actives have a fitted effect of over 60% in size
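Kinetic colorimetric format: TGR-catalysed, NADPH-driven DTNB reduction monitored via TNB absorbance. Enzyme dispensed at 20 nM; compound exposure 15 min at room temperature before reaction start.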
TbPYK inhibitor: T. brucei pyruvate kinase inhibition; Q57TT1; TbPYK enzyme, Kinase-Glo Plus ATP luminescence, 45 min; Potency, µM (highest dose often 76.8 µM), inactives show top-dose activity, negative = inhibition, actives largely listed as inhibitors; 410,000 compounds, 0.12% hits; note: potency is the fitted concentration of half-maximal effect; nearly all actives have a fitted effect of over 50% in size
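Glycolytic pyruvate kinase of T. brucei was incubated with substrate, test compound and 130 uM ADP for 45 minutes at room temperature. Luminescent Kinase-Glo Plus signal was measured after 10 minutes.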
* hit, by the source's call; [ ] = dose if it differs, or a comment. Unless noted, calls come from the whole dose curve; as a rule, active = well fitted curve in the direction sought with a large enough effect; inconclusive = small, poorly fitted or top-dose-only effect, or another doubt; inactive = no such curve, though single readings can be large; an effect the other way counts as inactive or inconclusive. % is set by controls: 0 for no effect and ±100 for the full control effect.

What do the screens show for `Cc1cnc(C)c(-c2cccc3c2OC(CNC(=O)c2cc(C)on2)C3)n1` (stereo not given)?
FMDV inh: 15%

Results for CC(C)c1ccc(CN2C(=O)C(n3ccc4ccccc43)c3cc(Cl)ccc32)cc1 (stereo not given) ?
HCMV inh: -76*

How did COc1ccc2c(c1)CCc1cnc(-n3ncc(C(=O)NCc4cc(C)no4)c3C3CC3)nc1-2 do in these assays?
FMDV inh: 14%

What do the screens show for `O=C1CCC/C1=c1\s/c(=C\c2cccnc2)c(=O)n1-c1ccccc1`?
RE007 growth inh: -13%; HCMV inh: -79*; FMDV inh: inconclusive; FBPA Giardia inh: 11%; Sm TGR inh: -18%; TbPYK inhibitor: -1%

How did COc1ccc(-c2nc(-c3ccccn3)no2)cc1 do in these assays?
RE007 growth inh: inconclusive; HCMV inh: -94*; FMDV inh: 7.9µM*; FBPA Giardia inh: -2%; Sm TGR inh: 3%; TbPYK inhibitor: inconclusive

How did COC(=O)c1ccc(N2C(=O)CC(N3CCOCC3)C2=O)cc1 (stereo not given) do in these assays?
RE007 growth inh: 28µM*; HCMV inh: 19; FMDV inh: -4%; FBPA Giardia inh: -2%; Sm TGR inh: inconclusive; TbPYK inhibitor: 7%

How did C=CCOC(=O)C(C(C)=O)C(NC(=O)OC)c1ccc(F)cc1 (stereo not given) do in these assays?
FBPA Giardia inh: 2%[12.9 µM]

What do the screens show for `CCN(CC)C(=O)Cn1c(=O)n(-c2ccc(C)c(C)c2)c(=O)c2c3c(sc21)CCCCC3`?
HCMV inh: 0; FMDV inh: 1%; Sm TGR inh: -5%; TbPYK inhibitor: 0%

How did COc1cc(/C=C/C(=O)c2ccc(C)c([N+](=O)[O-])c2)cc(OC)c1O do in these assays?
RE007 growth inh: -23%; HCMV inh: -17; FMDV inh: 14µM*; FBPA Giardia inh: -12%; Sm TGR inh: -23%; TbPYK inhibitor: -22%

How did Cc1cccc(NC(=O)Nc2cccc(C#N)c2)n1 do in these assays?
RE007 growth inh: 0%; HCMV inh: -25; FMDV inh: 42%; FBPA Giardia inh: 2%; Sm TGR inh: 6%; TbPYK inhibitor: 3%

How did O=C(c1cccnc1)N1C[C@H]2[C@@H](c3ccccc31)[C@@H](CO)N2C(=O)Nc1ccccc1Cl do in these assays?
HCMV inh: 0

What do the screens show for `COc1ccc(CNC(=O)c2ccc(-c3nc(CS(=O)c4ccc(C)cc4)c(C)o3)cc2)cc1` (stereo not given)?
HCMV inh: 29; FMDV inh: 0%; Sm TGR inh: inconclusive; TbPYK inhibitor: -18%

How did Cc1cccc(N2CCN(C(=O)c3[nH]c(C(F)(F)F)nc3-c3ccccc3)CC2)c1C do in these assays?
RE007 growth inh: -7%; HCMV inh: -87*; FMDV inh: -10%; TbPYK inhibitor: 2%

Results for O=c1[nH]c2ccc(NCc3ccccc3OCc3ccc(Cl)cc3)cc2[nH]1 ?
RE007 growth inh: -8%; HCMV inh: -73*; FMDV inh: inconclusive; FBPA Giardia inh: -1%; Sm TGR inh: inconclusive; TbPYK inhibitor: -7%

How did Cc1ccc(S(=O)(=O)Cc2ccc(C(=O)NCCCN3CCCC3=O)o2)cc1 do in these assays?
RE007 growth inh: 3%; HCMV inh: -10; FMDV inh: 7%; FBPA Giardia inh: -3%; Sm TGR inh: 20µM*; TbPYK inhibitor: -12%

How did O=C(C1=C(O)C(=O)N(CCN2CCOCC2)C1c1ccc(F)cc1)c1cccs1 (stereo not given) do in these assays?
RE007 growth inh: 4%; HCMV inh: inconclusive; FMDV inh: 8%; FBPA Giardia inh: -20%; Sm TGR inh: -23%; TbPYK inhibitor: -9%

What do the screens show for `CCC(=O)Nc1cc(-c2nc3cc(C)cc(C)c3o2)ccc1C`?
HCMV inh: 68; FMDV inh: 36%; Sm TGR inh: -1%; TbPYK inhibitor: -9%

Screens as filed in PubChem BioAssay.
